This passage reports Pct of control results from publication PMC12751014, “Non-Catalytic Inhibitors of the p38/MK2 Interface: Repurposing Approved Drugs to Target Neuroinflammation in Alzheimer’s Disease” (Journal of Medicinal Chemistry, 2025).

In all, about 1,900 compounds went through this assay and about 50 (3%) showed an effect of 50% or more. The list comes from a sample in which strong results are over-represented; it also holds similar structures and randomly drawn compounds.

Sequence of p38/MK2 protein–protein interaction (VF-p38α / GST-MK2) (Q16539 2-360 limits assumed): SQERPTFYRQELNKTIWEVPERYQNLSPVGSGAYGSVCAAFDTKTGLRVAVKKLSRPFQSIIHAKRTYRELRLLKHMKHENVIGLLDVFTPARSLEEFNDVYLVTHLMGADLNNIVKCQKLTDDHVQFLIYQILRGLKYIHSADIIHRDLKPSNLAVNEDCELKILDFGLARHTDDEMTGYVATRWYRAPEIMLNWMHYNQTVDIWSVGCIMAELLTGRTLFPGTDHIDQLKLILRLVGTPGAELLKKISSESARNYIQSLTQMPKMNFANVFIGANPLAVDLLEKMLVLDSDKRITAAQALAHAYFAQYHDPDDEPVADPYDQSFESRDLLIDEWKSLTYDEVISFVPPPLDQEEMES

The target in this experiment is p38/MK2 protein–protein interaction (VF-p38α / GST-MK2) (Homo sapiens, UniProt Q16539). The experiment is described as follows: primary screen, percent of control activity; higher = less effect of the substance. The arrangement: species or system HEK293T cell lysate transfected with VF-p38α and GST-MK2; unclear (methods say 'quintuplet replicates'). How it is done:
The TR-FRET assay was conducted in a 1536-well plate (Corning, catalog no. 3724) with HEK293T cell lysate transfected with VF-p38α and GST-MK2. Cell-lysate concentration was optimized with a titration experiment. Anti-Flag-Tb and anti-GST-d2 antibodies (Revvity, catalog no. 61FGBTLB) were used to couple p38α and MK2, respectively. A multiple-drop Combi dispenser (Thermo Scientific) combined reaction mixtures in quintuplet replicates. The TR-FRET signals were measured using a BMG Labtech PHERAstar FSX plate reader and normalized to the percent of DMSO control.
Consider `CC1=NN(c2ccc(C(=O)O)cc2)C(=O)C1=Cc1ccc(-c2cc(C)c(C)cc2[N+](=O)[O-])o1`, for which the Pct of control was determined as 18%.
`COc1c(C)c(C(=O)c2ccc(N)c(C(=O)[O-])c2)n2ccccc12.[Na+]`: the Pct of control stood at 94%.
As for `C=C1C(=O)[C@]23[C@H](O)[C@H]1CC[C@H]2[C@@]12CO[C@]3(O)[C@@H](O)[C@@H]1C(C)(C)CC[C@@H]2O`, the figure is 42.8%.
`CCCNC(C)C(=O)Nc1c(C)csc1C(=O)OC.Cl` (stereo not drawn) returned a Pct of control of 99.8%.
As for `COc1ccccc1S(=O)(=O)Nc1ccc2c(c1)CN(C)C(=O)N2`, the figure is 117%; as for `C=CC(=O)Nc1cccc(Sc2nc(Nc3ccc(N4CCN(C)CC4)cc3)ncc2Cl)c1`, 91.7%; as for `COc1cc2nc(N3CCN(C(=O)C4CCCO4)CC3)nc(N)c2cc1OC.Cl.O.O` (stereo not drawn), 23.3%.
For `CCCCCC=CCC=CCCCCCCCC(=O)OC(COC(=O)CCCCCCCCCCCCCCC)COP(=O)([O-])OCC[N+](C)(C)C` (stereo not drawn), the Pct of control was found to be 95.3%.
`CCOC(=O)c1ccc(N)cc1` showed a Pct of control of 97.4%.
Take `O=c1cc[nH]c(=S)[nH]1`: the Pct of control amounted to 98.2%.
As for `COc1ccc(COc2cc3oc(=O)c4cc(C(C)O)ccc4c3cc2OC)cc1` (stereo not drawn), the figure is 78.7%; as for `CC(=O)OC1(C(C)=O)CCC2C3C=C(C)C4=CC(=O)CCC4(C)C3CCC21C` (stereo not drawn), 106%.
For the molecule `COC(=O)C1=CO[C@@H](O[C@@H]2O[C@H](CO)[C@@H](O)[C@H](O)[C@H]2O)[C@@H]2C(CO)=CC[C@H]12`, the Pct of control stood at 90.4%.
For `Cc1cnc(NC(=O)Nc2cc(Br)c(C)cc2OCC2CNCCO2)cn1` (stereo not drawn), the Pct of control worked out at 73.3%.
Turning to `COC1CCN(C(=O)c2cc(Cc3n[nH]c(=O)c4ccccc34)ccc2F)CC1`, the Pct of control is on record as 95.8%.
As for `CC12CC3CC(C)(C1)CC(N)(C3)C2.Cl`, the figure is 94.2%.
`Nc1cccc(-c2cc3c(Oc4cccc(O)c4)ncnc3[nH]2)c1` yielded a Pct of control of 90.3%.
Molecule `Cc1cc(O)c2c(c1)C(=O)c1cccc(O)c1C2=O` yielded a Pct of control of 94%.
For `CC(C)(C)NC[C@H](O)COc1nsnc1N1CCOCC1.O=C(O)C=CC(=O)O`, the Pct of control came out at 94.2%.
In turn, `COc1cc(C(C)=O)ccc1O` returned a Pct of control of 90.4%.
`Cc1ccc(Cl)c(Nc2ccccc2C(=O)[O-])c1Cl.[Na+]` returned a Pct of control of 95.1%.
As for `CC1(COc2ccc3c(c2)ncn3-c2ccc3cccc(N4CCC(N)CC4)c3n2)COC1`, the figure is 47.3%; as for `O=C(NNc1ccccc1)c1ccncc1`, 97.3%; as for `O=C1O[C@H]([C@@H](O)CO)C(O)=C1O`, 100%.
With `CCC1OC(=O)C(C)C(OC2CC(C)(OC)C(O)C(C)O2)C(C)C(OC2OC(C)CC(N(C)C)C2O)C(C)(O)CC(C)C(=NOCOCCOC)C(C)C(O)C1(C)O` (stereo not drawn), the Pct of control was 103%.
Consider `O=C1Nc2ccc(I)cc2C1=Cc1cc(Br)c(O)c(Br)c1`, for which the Pct of control was found to be 43.6%.
In turn, `CC(C)(Oc1ccc(CCNC(=O)c2ccc(Cl)cc2)cc1)C(=O)O` showed a Pct of control of 96.7%.
In turn, `C=C(c1ccc(C(=O)O)cc1)c1cc2c(cc1C)C(C)(C)CCC2(C)C` showed a Pct of control of 25.7%.
`Cc1c(NC(=O)c2ccc(C(C)(C)C)cc2)cccc1-c1cn(C)c(=O)c(Nc2ccc(C(=O)N3CCOCC3)cc2)n1`: the Pct of control is listed as 104%.
As for `CC(C)CCN1c2nc(Nc3cc(F)c(O)c(F)c3)ncc2N(C)C(=O)C1C` (stereo not drawn), the figure is 86.7%.
As to `Cc1cc(OCc2nnc(SC3CCCC3)n2-c2cccnc2)ccc1-c1ccc(S(C)(=O)=O)cc1`, the Pct of control is on record as 94.4%.
`NC(N)=NS(=O)(=O)c1ccc(N)cc1` had a Pct of control of 105%.
As for `CO/N=C(\C(=O)N[C@@H]1C(=O)N2C(C(=O)O)=C(CSC(=O)c3ccco3)CS[C@H]12)c1csc(N)n1.Cl`, the figure is 115%.
The molecule `CCCCCCCCc1ccc(CCC(N)(CO)CO)cc1.Cl` registered a Pct of control of 203%.
Molecule `O.O=c1c(O)c(-c2ccc(O)cc2O)oc2cc(O)cc(O)c12` yielded a Pct of control of 27%.
Regarding `O=C(NCCCNc1nc(Nc2cccc(NC(=O)N3CCCC3)c2)ncc1I)c1cccs1`, the Pct of control stood at 105%.
In the case of `O=c1c(O)c(-c2ccc(O)c(O)c2)oc2cc(O)cc(O)c12`, the Pct of control is 68%.
As to `Cc1cccc(C(C)c2cnc[nH]2)c1C.Cl` (stereo not drawn) [S3060], the Pct of control worked out at 91.6%.
Turning to `Cl.O=S(=O)(c1cccc2cnccc12)N1CCCNCC1`, the Pct of control was 93.6%.
On to `S=c1nc[nH]c2nc[nH]c12`, for which the Pct of control was 126%.
`O=c1cc(-c2cccc3c2Sc2ccccc2S3)oc(N2CCOCC2)c1` came in with a Pct of control of 88.7%.
Turning to `NC(=O)Nc1cc(-c2cccc(F)c2)sc1C(=O)NC1CCCNC1` (stereo not drawn), the Pct of control worked out at 74.3%.
Consider `NS(=O)(=O)C#Cc1ccccc1`, for which the Pct of control was determined as 97.5%.
The molecule `CCCC1OC2CC3C4CCC5=CC(=O)C=CC5(C)C4C(O)CC3(C)C2(C(=O)CO)O1` (stereo not drawn) yielded a Pct of control of 101%.
Molecule `COc1ccc(CCC(=O)c2c(O)cc(OC3OC(CO)C(O)C(O)C3OC3OC(C)C(O)C(O)C3O)cc2O)cc1O` (stereo not drawn) registered a Pct of control of 94.3%.
`CC(=O)Nc1ccc(C(=O)Nc2ccccc2N)cc1` yielded a Pct of control of 96.8%.
Molecule `Clc1ccc(CCC(Cn2ccnc2)Sc2c(Cl)cccc2Cl)cc1.O=[N+]([O-])O` (stereo not drawn) registered a Pct of control of 90.3%.
As for `O=S(=O)(CC1CS1)c1ccc(Oc2ccccc2)cc1` (stereo not drawn), the figure is 95%.
Turning to `CS(=O)(=O)Nc1ccc([N+](=O)[O-])cc1Oc1ccccc1`, the Pct of control is 95.3%.
Turning to `COc1cc2nc(N3CCN(C(=O)C4COc5ccccc5O4)CC3)nc(N)c2cc1OC.CS(=O)(=O)O` (stereo not drawn), the Pct of control is recorded as 41.5%.
Turning to `CC(C)Oc1ccc(-c2cnc3c(-c4ccnc5ccccc45)cnn3c2)cc1`, the Pct of control is reported as 89.1%.
In turn, `Cc1cc2c(C(=O)NC[C@H](C)c3ccccc3)c(O)c(O)cc2c(O)c1-c1c(C)cc2c(C(=O)NC[C@H](C)c3ccccc3)c(O)c(O)cc2c1O` registered a Pct of control of 36.8%.
The molecule `CC(=CC(=O)Nc1ccccc1C(=O)O)c1ccc2ccccc2c1` gave a Pct of control of 105%.
`CC[C@@H]([C@H](C)O)n1ncn(-c2ccc(N3CCN(c4ccc(OC[C@@H]5CO[C@@](Cn6cncn6)(c6ccc(F)cc6F)C5)cc4)CC3)cc2)c1=O` displayed a Pct of control of 97%.
For `O=C(CCCCCCC(=O)Nc1ccc([C@H]2O[C@@H](CSc3nc(-c4ccccc4)c(-c4ccccc4)o3)C[C@@H](c3ccc(CO)cc3)O2)cc1)NO`, the Pct of control is 20.4%.
As for `CN(C)CCC(c1ccc(Cl)cc1)c1ccccn1.O=C(O)C=CC(=O)O` (stereo not drawn), the figure is 93.2%; as for `CN(C)CCCN1c2ccccc2Sc2ccc(Cl)cc21.Cl`, 90.9%.
In the case of `CCCCCCOC(=O)N=C(N)c1ccc(NCc2nc3cc(C(=O)N(CCC(=O)OCC)c4ccccn4)ccc3n2C)cc1`, the Pct of control was found to be 94.2%.
Consider `CCCCCCCCCCCCCCCC(=O)OCC(O)C1OC(=O)C(O)=C1O` (stereo not drawn), for which the Pct of control was 33.2%.
Take `O=c1c(O)c(-c2ccc(O)cc2)oc2cc(O)cc(O)c12`: the Pct of control worked out at 75.1%.
Take `Cc1ccc(Nc2nccc(N(C)c3ccc4c(C)n(C)nc4c3)n2)cc1S(N)(=O)=O`: the Pct of control stood at 84.3%.
As to `CC(C)c1ccccc1Cc1cc(C(=O)Nc2ccc(S(=O)(=O)c3ccccc3C(C)(C)C)cc2)c(O)c(O)c1O`, the Pct of control is 33.3%.
In turn, `O=C1c2c(O)cccc2C(C2OC(CO)C(O)C(O)C2O)c2cc(CO)cc(O)c21` (stereo not drawn) came in with a Pct of control of 92%.
On to `O=C(/C=C/C=C/c1ccc2c(c1)OCO2)N1CCCCC1`, for which the Pct of control is listed as 82.5%.
Molecule `C[C@@H]1[C@H](O)[C@@H](C)/C=C/C=C/C=C/C=C/C=C/C=C/C=C/[C@H](O[C@@H]2O[C@H](C)[C@@H](O)[C@H](N)[C@@H]2O)C[C@@H]2O[C@](O)(C[C@@H](O)C[C@@H](O)[C@H](O)CC[C@@H](O)C[C@@H](O)CC(=O)O[C@H]1C)C[C@H](O)[C@H]2C(=O)O` yielded a Pct of control of 48.7%.
In the case of `O=C1c2c(O)cc(O)cc2O[C@H](c2cc(O)c(O)c(O)c2)[C@H]1O`, the Pct of control was 71.3%.
Molecule `CC(=O)O.Cc1cc2c(C(C)C)c(O)c(O)c(C=O)c2c(O)c1-c1c(C)cc2c(C(C)C)c(O)c(O)c(C=O)c2c1O` [S2303] yielded a Pct of control of 26.8%.
The molecule `CN1CCc2cccc3c2C1Cc1ccc(O)c(O)c1-3.CN1CCc2cccc3c2C1Cc1ccc(O)c(O)c1-3.Cl.Cl.O` (stereo not drawn) had a Pct of control of 44.4%.
`Cc1cccc(C)c1NC(=O)C1CCCCN1C.Cl` (stereo not drawn) returned a Pct of control of 95.5%.
As for `COC(=O)C1=C(C)NC(C)=C(C(=O)OC)C1c1ccccc1[N+](=O)[O-]`, the figure is 87%.
As for `Cc1ccc(Cl)cc1N(CC(=O)Nc1c(F)cccc1F)S(C)(=O)=O`, the figure is 91.8%; as for `Cc1cc(NC(=O)Nc2ccc(N(C)C)cc2)c2cc(F)cc(F)c2n1`, 89.3%; as for `COc1ccc(-c2ccc3ncc4c(c3c2)n(-c2ccc(N3CCNCC3)c(C(F)(F)F)c2)c(=O)n4C)cn1.O=C(O)C=CC(=O)O`, 45%.
On to `O=P1(NCCCl)OCCCN1CCCl` (stereo not drawn), for which the Pct of control turned out to be 91.1%.
`CC(=O)O.Cc1cc2c(C(C)C)c(O)c(O)c(C=O)c2c(O)c1-c1c(C)cc2c(C(C)C)c(O)c(O)c(C=O)c2c1O` [S2812] showed a Pct of control of 29.9%.
